Assay outcomes as filed in PubChem BioAssay.
HRas wt GTP: modulators of GTP binding to HRas wildtype, primary screen, biochemical, bead-based flow cytometry, multiplex. GTPase HRas (Homo sapiens), P01112. GST-Ras wt beads, Bodipy-FL-GTP binding; actives lie on both sides. GTP binding activity, % at 10 µM. 0.14% of 190,000 active;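 active = GTP binding activity at least 20% away from the 100% baseline, either lowered as inhibitor or raised as activator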;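 note: 0% = unlabeled GTP competition control and 100% = no-compound control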
Target sequence (P01112 whole entry, looked up): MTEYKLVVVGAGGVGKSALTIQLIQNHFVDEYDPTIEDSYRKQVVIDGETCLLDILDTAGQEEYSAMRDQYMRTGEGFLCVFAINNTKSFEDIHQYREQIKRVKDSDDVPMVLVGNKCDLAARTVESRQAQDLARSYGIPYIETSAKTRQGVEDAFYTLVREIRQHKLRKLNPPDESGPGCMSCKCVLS
Rab2A wt mod: modulators of GTP binding to Rab2A wildtype, primary screen, biochemical, dog, bead-based flow cytometry, multiplex | Ras-related protein Rab-2A (Canis lupus familiaris), P61105 | AID 760, 2007 | 0.19% of 190,000 active | GST-Rab2 wt beads, Bodipy-GTP binding | GTP binding activity, % at 10 µM;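 active = GTP binding activity at least 20 points away from 100%, either lowered or raised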;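 note: 0% = beads with excess unlabeled GTP and 100% = no-compound control corrected for plate trend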
Rab7 wt GTP bind: modulators of GTP binding to Rab7, primary screen, biochemical, wildtype, multiplex bead flow cytometry; GST-Rab7 beads, fluorescent GTP binding; actives lie on both sides; untreated = 100%, excess cold GTP = 0%; AID 758, 2007; 0.055% of 190,000 active; GTP binding activity (percent of control), % at 10 µM;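 active = fluorescent GTP binding to Rab7 beads changed by at least 20 points from the 100% baseline, either direction, mostly lower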;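 note: median green fluorescence of bound Bodipy-FL-GTP per Rab7 bead population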
Rac1 wt GTP bind: wildtype Rac1 GTP binding modulators, primary screen, biochemical, GST-Rac1 beads, flow cytometry, multiplex | fluorescent GTP binding; actives lie on both sides; 0 = cold GTP competed, 100 = untreated | 0.27% of 190,000 active | AID 757, 2007 | Ras-related C3 botulinum toxin substrate 1 (Homo sapiens), P63000 | GTP binding activity (% of control), % at 10 µM;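 active = GTP binding activity at least 20 points away from the 100% control level, either lower or higher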
Rac1 act GTP bind: GTP binding modulators of activated mutant Rac1, primary screen, biochemical, bead-based flow cytometry, multiplex, fluorescent GTP; 0.11% of 190,000 active; percent activity (GTP binding), % at 10 µM; Ras-related C3 botulinum toxin substrate 1 (Homo sapiens), P63000; GST-Rac1 activated beads; actives lie on both sides; 100% means binding = to untreated wells;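 active = GTP binding at least 20 percentage points away from the 100% baseline, in either direction, so actives lie on both sides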
Cdc42 wt: modulators of GTP binding to wildtype Cdc42, primary screen, biochemical, multiplex bead flow cytometry, Bodipy-GTP; Cell division control protein 42 homolog (Homo sapiens), P60953; GST-Cdc42 beads; actives lie on both sides; percent activity (GTP binding), % at 10 µM; 0.2% of 190,000 active; AID 761, 2007;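 active = percent activity GTP binding at least 20 points away from the 100% baseline, either down as inhibitor or up as activator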;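 note: median bead fluorescence of bound Bodipy-FL-GTP at 100 nM; 0% = excess unlabeled GTP control and 100% = no compound control; below 100% means less GTP binding so inhibitor and above means activator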
Target sequence (P60953 whole entry, looked up): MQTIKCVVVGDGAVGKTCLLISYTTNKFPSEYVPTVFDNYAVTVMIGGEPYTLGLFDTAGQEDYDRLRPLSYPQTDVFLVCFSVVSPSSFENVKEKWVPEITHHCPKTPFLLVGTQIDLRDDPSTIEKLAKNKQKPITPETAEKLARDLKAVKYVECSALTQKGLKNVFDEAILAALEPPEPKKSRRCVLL
* marks the source's active call; other numbers are inactive results; [ ] = another dose, or the depositor's remark. An excerpt weighted towards active compounds, which were near 0.38% of everything screened.

SMILES	HRas wt GTP	Rab2A wt mod	Rab7 wt GTP bind	Rac1 wt GTP bind	Rac1 act GTP bind	Cdc42 wt
COc1ccc2nc(SCC(=O)Nc3ccc4c(c3)OCCO4)[nH]c2c1	101	98	100	101	99	101
Cc1cc(C(=O)Cn2nc(C(=O)O)c3ccccc3c2=O)c(C)n1-c1ccc(F)cc1	95	87	94	88	87	89
CC(=O)Nc1ccc(NC(=O)c2ccccc2CCc2ccccc2)cc1	93	94	95	95	93	100
c1ccc2[nH]c3cc4ncnc4cc3nc2c1	77*	77*	87	79*	91	83
O=C(c1ccccc1SCc1ccccc1)N1CCOCC1	98	100	107	103	98	98
O=C(O)c1cc([N+](=O)[O-])ccc1NCc1ccccc1Cl	125*[activator]	129*[activator]	114	146*[activator]	133*[activator]	129*[activator]
Cc1ccccc1-n1c(SCc2c(C)noc2C)nnc1-c1cccnc1	110	115	111	132*[activator]	110	118
Cc1ccc(-n2c(SCC(N)=O)nnc2-c2cccnc2)c(C)c1	101	104	105	107	100	102
COc1ccc(OC)c(C(C(=O)NCc2ccco2)N(C(=O)Cn2nnc3ccccc32)C2CC2)c1 (stereo unspecified)	121*[activator]	121*[activator]	116	130*[activator]	119	126*[activator]
CC(=O)c1cccc(NC(=O)C(CC(C)C)NC(=O)C2CCCCC2)c1 (stereo unspecified)	98	99	95	100	92	97
Cc1ccccc1OCCn1cc(/C(N)=N/O)c2ccccc21	93	90	95	90	92	89
CC(=O)Nc1ccc(-c2ccc3nnc(C)n3n2)cc1	92	93	95	90	92	92
Cc1nnc2ccc(-c3ccc(NC(=O)c4ccco4)cc3)nn12	85	84	87	75*	88	86
COc1ccc(/C=C2\CCCC3C2=NN(C(=O)c2scnc2C)C3c2ccc(OC)c(OC)c2)cc1OC (stereo unspecified)	67*	66*	88	81	85	66*
Cc1c(NC(=O)OCCNC(=O)COc2c(Cl)cccc2Cl)sc(=S)n1C	102	100	102	108	99	105
O=C(CSc1nccn1Cc1ccccc1)Nc1nccs1	103	103	102	105	99	103
Cc1ccc(-n2c(-c3cnccn3)n[nH]c2=S)c(Br)c1	80	82	84	81	80	79*
CN(C)c1ccc(/C=N/NC(N)=S)cc1[N+](=O)[O-]	99	96	104	95	93	96
COc1cc(C(=O)OCC(=O)Nc2ccc3c(c2)OC(F)(F)O3)ccc1OCc1c(C)noc1C	43*	40*	28*	39*	37*	34*
Cc1cc(NCc2ccccn2)n2c(nc3ccccc32)c1C#N	75*	70*	78*	66*	84	72*
COc1cc(NS(=O)(=O)c2ccc(N)cc2)nc(OC)n1	101	99	97	102	102	106
CCc1nnc(NS(=O)(=O)c2ccc(Nc3ccc4nonc4c3[N+](=O)[O-])cc2)s1	77*	76*	87	77*	83	81
O=C(Nc1cccc(O)c1)c1ccccc1	104	104	106	102	100	103
Cc1ccc(N=Nc2c(N)[nH]n3c(=O)c4c(nc23)CCCC4)cc1	86	82	91	75*	86	86
CC1(C)Cc2c(sc3c2C2=NCCN2C=N3)CS1	106	107	104	123*[activator]	104	113
COc1ccc(S(=O)(=O)Cc2ccc(C(=O)N3CCN(c4ccc(Cl)cc4)CC3)o2)cc1	104	105	102	108	101	102
